# Test results published in PubChem BioAssay (NCATS).
# Several values for one entry are separate records, joined by “and”; a condition that tells them apart may be missing. Equal entries are not always repeated. Records with an inconclusive call do not appear. Values without a mark were called inactive. Activity calls are given as the source filed them. The call rests on the fitted dose curve; in most records, active means well fitted inhibition curve with a large enough effect; inconclusive means small, poorly fitted or top-dose-only effect; inactive means flat fitted curve, though single readings scatter.
# Legend:
# [1] = Drug repurposing screens with cells derived from glioblastoma tumor samples (AID 1345199); conditions: GBM patient neurospheres viability, ATP luminescence, 48 h; further: nearly all actives have a fitted effect of over 40% in size
# In short: (§1)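 Primary testing used CD133+ neurospheres from four GBM patients, seven concentrations, 48 h exposure and ATP-based viability; confirmation added three slower-growing patient lines.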
# astro = control astrocytes; assay: as above; conditions: viability, ATP luminescence, 48 h; series mostly up to 45.9 µM
# In short: as §1
# [2] = at 45.9 µM (top of the series), tumour line B
# [3] = at 45.9 µM (top of the series), tumour line D
# [4] = at 46.1 µM (top of the series), tumour line C
# [5] = at 46 µM (top of the series), tumour line A
# [6] = at 20 µM (top of the series), tumour line C
# [7] = at 21.2 µM (top of the series), tumour line B
# [8] = at 21.2 µM (top of the series), tumour line D
# On the % scale 0 is the no-effect control and ±100 the full control effect; potency means the concentration at half of the fitted maximal effect.
structure (smiles),measurement,setting,value
c1cc2c(c(NC3=NCCN3)c1)CCCC2,"activity, negative = cell killing",[1]; [2],-18.6%
same,"activity, negative = cell killing",[1]; [3],-28.2%
same,"activity, negative = cell killing",[1]; [4],1.62%
same,Potency,[1]; tumour line A,14.1 µM (active)
same,Potency,astro,inactive
ClC=C(Cl)Cl,"activity, negative = cell killing",[1]; [2],-0.797%
same,"activity, negative = cell killing",[1]; [3],-16.6%
same,"activity, negative = cell killing",[1]; [5],-33.6%
same,"activity, negative = cell killing",[1]; [4],-1.4%
same,Potency,astro,inactive
C[C@H]1CC[C@]2(NC1)O[C@H]1C[C@H]3[C@@H]4CC[C@H]5C[C@@H](O)CC[C@]5(C)[C@H]4CC[C@]3(C)[C@H]1[C@@H]2C,"activity, negative = cell killing",[1]; [2],-14.5%
same,"activity, negative = cell killing",[1]; [3],-28.2%
same,"activity, negative = cell killing",[1]; [4],-9.91%
same,Potency,[1]; tumour line A,8.91 µM (active)
same,Potency,astro,inactive
O=CC=O,"activity, negative = cell killing",[1]; [2],0.224%
same,"activity, negative = cell killing",[1]; [3],-5.05%
same,"activity, negative = cell killing",[1]; [5],-22.3%
same,"activity, negative = cell killing",[1]; [4],29.7%
same,Potency,astro,inactive
C[C@]12C[C@H]3S[C@H]3C[C@@H]1CC[C@@H]1[C@@H]2CC[C@]2(C)[C@@H](O)CC[C@@H]12,"activity, negative = cell killing",[1]; [6],-0.246%
same,"activity, negative = cell killing",[1]; [7],-21.3%
same,"activity, negative = cell killing",[1]; [8],-16.8%
same,Potency,[1]; tumour line A,14.1 µM (active)
same,Potency,astro,inactive
CCON=O,"activity, negative = cell killing",[1]; [2],-13.3%
same,"activity, negative = cell killing",[1]; [3],8.29%
same,"activity, negative = cell killing",[1]; [4],-23.8%
same,Potency,[1]; tumour line A,0.224 µM (active)
same,Potency,astro,inactive
C=C[C@H]1CN2CC[C@H]1C[C@H]2[C@H](OC(=O)OCC)c1ccnc2ccc(OC)cc12,"activity, negative = cell killing",[1]; [2],-6.26%
same,"activity, negative = cell killing",[1]; [3],-11.2%
same,"activity, negative = cell killing",[1]; [4],18.3%
same,Potency,[1]; tumour line A,10 µM (active)
same,Potency,astro,inactive
C[C@@H](CO)NC(=O)[C@@H]1C=C2c3cccc4[nH]cc(c34)C[C@H]2N(C)C1,"activity, negative = cell killing",[1]; [2],-4.28%
same,"activity, negative = cell killing",[1]; [3],-4.71%
same,"activity, negative = cell killing",[1]; [5],-21.2%
same,"activity, negative = cell killing",[1]; [4],15.8%
same,Potency,astro,inactive
COc1ccc2c3c1O[C@H]1C(=O)CC[C@H]4[C@@H](C2)N(C)CC[C@]314,"activity, negative = cell killing",[1]; [2],-6.83%
same,"activity, negative = cell killing",[1]; [3],-23.5%
same,"activity, negative = cell killing",[1]; [5],-21.5%
same,"activity, negative = cell killing",[1]; [4],-7.26%
same,Potency,astro,inactive
O=C/C=C/c1ccccc1,"activity, negative = cell killing",[1]; [2],0.0687%
same,"activity, negative = cell killing",[1]; [3],-9.63%
same,"activity, negative = cell killing",[1]; [5],-23.4%
same,"activity, negative = cell killing",[1]; [4],1.48%
same,Potency,astro,inactive
C[C@]12C=CC(=O)C=C1CC[C@@H]1[C@@H]2CC[C@]2(C)OC(=O)CC[C@@H]12,"activity, negative = cell killing",[1]; [2],-3.73%
same,"activity, negative = cell killing",[1]; [3],-7.84%
same,"activity, negative = cell killing",[1]; [5],-28.6%
same,"activity, negative = cell killing",[1]; [4],1.2%
same,Potency,astro,inactive
CCCC(=O)OC(C(Cl)(Cl)Cl)P(=O)(OC)OC (stereo unspecified),"activity, negative = cell killing",[1]; [2],-9.86%
same,"activity, negative = cell killing",[1]; [3],-6.58%
same,"activity, negative = cell killing",[1]; [5],-3.23%
same,"activity, negative = cell killing",[1]; [4],7.15%
same,Potency,astro,inactive
Clc1ccc(C(Cn2ccnc2)OCc2csc3c(Cl)cccc23)c(Cl)c1 (stereo unspecified),Potency,[1]; tumour line A,12.6 µM (active)
CC(=O)O[C@H]1CC[C@@]2(C)C(=CC[C@@H]3[C@@H]2CC[C@]2(C)C(=O)CC[C@@H]32)C1,Potency,[1]; tumour line A,7.94 µM (active)
COCC(C)N(C(=O)CCl)c1c(C)csc1C (stereo unspecified),"activity, negative = cell killing",[1]; [2],-13.4%
same,"activity, negative = cell killing",[1]; [3],-11.3%
same,"activity, negative = cell killing",[1]; [4],-13.3%
same,Potency,astro,inactive
O=C(NCNC(=O)NC1C(=O)NC(=O)N1CO)NC1C(=O)NC(=O)N1CO (stereo unspecified),"activity, negative = cell killing",[1]; [2],-11.9%
same,"activity, negative = cell killing",[1]; [3],3.73%
same,"activity, negative = cell killing",[1]; [4],-7.65%
same,Potency,astro,inactive
C=CCN(C1=NCCN1)c1c(Cl)cccc1Cl,"activity, negative = cell killing",[1]; [2],-5.59%
same,"activity, negative = cell killing",[1]; [3],-0.731%
same,"activity, negative = cell killing",[1]; [4],-15.8%
same,Potency,astro,inactive
COC(=O)[C@@H]1[C@H]2CC[C@@H](C[C@H]1OC(=O)c1ccccc1)N2C,"activity, negative = cell killing",[1]; [2],-0.119%
same,"activity, negative = cell killing",[1]; [3],4.05%
same,"activity, negative = cell killing",[1]; [4],-3.81%
same,Potency,astro,inactive
[O]=[Cr](=[O])([OH])[O][Cr](=[O])(=[O])[OH],"activity, negative = cell killing",[1]; [3],-3.21%
same,"activity, negative = cell killing",[1]; [4],-22.8% and -5.59%
same,Potency,astro,inactive
C[C@@H]([C@H](O)c1ccccc1)N(C)C,"activity, negative = cell killing",[1]; [2],-6.97%
same,"activity, negative = cell killing",[1]; [3],-5.32%
same,Potency,astro,inactive
O=P(O)(O)C(Cl)(Cl)P(=O)(O)O,"activity, negative = cell killing",[1]; [2],1.35%
same,"activity, negative = cell killing",[1]; [3],-11.3%
same,"activity, negative = cell killing",[1]; [4],-5.59%
same,Potency,astro,inactive
C[C@@H](Cc1ccccc1)N(C)C,"activity, negative = cell killing",[1]; [2],-4.88%
same,"activity, negative = cell killing",[1]; [3],-10.7%
same,"activity, negative = cell killing",[1]; [4],-6.52%
same,Potency,astro,inactive
c1csc(C2(N3CCCCC3)CCCCC2)c1,"activity, negative = cell killing",[1]; [2],-10.4%
same,"activity, negative = cell killing",[1]; [3],-7.27%
same,"activity, negative = cell killing",[1]; [4],-24.6%
same,Potency,astro,inactive
O=C(O)C(Cl)(Cl)Cl,"activity, negative = cell killing",[1]; [2],-5.78%
same,"activity, negative = cell killing",[1]; [3],4.24%
same,"activity, negative = cell killing",[1]; [4],3.74%
same,Potency,astro,inactive
C[N+]1(C)CCCCC1COC(=O)C(O)(c1ccccc1)c1ccccc1 (stereo unspecified),"activity, negative = cell killing",[1]; [2],-0.912%
same,"activity, negative = cell killing",[1]; [3],-3.36%
same,"activity, negative = cell killing",[1]; [4],-16.5%
same,Potency,astro,inactive
O=C1OC2(c3cc(Br)c(O)cc3Oc3c2cc(Br)c(O)[c]3[Hg])c2ccccc21 (stereo unspecified),"activity, negative = cell killing",[1]; [6],-9.78%
same,Potency,[1]; tumour line A,14.1 µM (active)
same,Potency,astro,inactive
CCNC1(c2cccs2)CCCCC1=O (stereo unspecified),"activity, negative = cell killing",[1]; [6],-10.7%
same,"activity, negative = cell killing",[1]; [7],2.65%
same,"activity, negative = cell killing",[1]; [8],-6.43%
same,Potency,astro,inactive
